Among all 5,500 compounds or so, about 2,000 (36%) were called active. Inconclusive results (about 18%) are left out. Rule as the data show it: active = normalized growth mostly below about 0.91 (no sharp cut-off); inconclusive = no clear call, values can overlap the other calls; inactive = mostly above about 0.92. Some of the results follow.
Assay: chemical genetic growth profiling, strain panel (AID 1159580);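 also: tested at 20 µM; growth read once vehicle control cultures reached saturation at 30 °C; 1 = growth at the plate median or of vehicle wells; lower values mean less growth of the strain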
Conditions: S. cerevisiae deletion strains, growth OD
[1] = locus YAL013W, strain DEP1, active compounds read low
[2] = locus YAL040C, strain CLN3, active compounds read low
[3] = locus YDR363W, strain ESC2, active compounds read low
[4] = locus YER002W, strain NOP16, active compounds read low
[5] = locus YNL175C, strain NOP13, active compounds read low
[6] = locus YNL197C, strain WHI3, active compounds read low
[7] = locus YNL224C, strain SQS1, active compounds read low
[8] = locus YOR083W, strain WHI5 (second series), active compounds read low

Measured: normalized growth

Nc1ncnc2c1ncn2[C@@H]1O[C@H](COP(=O)(O)OP(=O)(O)OP(=O)(O)OP(=O)(O)OC[C@@H]2O[C@H](n3cnc4c(N)ncnc43)C(O)[C@@H]2O)[C@H](O)C1O (some centres not stated)
inactive: [1] 1 | [2] 1.01 | locus YCL061C, strain MRC1 (second series), active compounds read low 0.992 | [3] 1.04 | [4] 1.03 | locus YGR229C, strain SMI1, active compounds read low 1.03 | locus YMR307W, strain GAS1, active compounds read low 1.03 | locus YNL153C, strain GIM3, active compounds read low 0.993 | [5] 0.997 | [6] 0.974 | [7] 1 | [8] 0.996 | locus YPL241C, strain CIN2, active compounds read low 0.999

O=c1[nH]c(=O)n([C@H]2C[C@H](O)[C@@H](CO)O2)cc1Br
inactive: [1] 1 | [2] 1.08 | [3] 1.01 | [4] 1.01 | [5] 1 | [6] 1 | [7] 1 | locus YNL322C, strain KRE1, active compounds read low 1.02 | [8] 0.991

Source: PubChem BioAssay AID1159580 (chemical genetic matrix, 2015)
